Source: PubChem BioAssay (National Center for Advancing Translational Sciences (NCATS))
This is a sample that favours compounds with a hit; in the whole collection about 12% have one here.
Sfp inh: blocks B. subtilis Sfp PPTase activity. Q9F4F7. Biochemical Sfp PPTase activity, qHTS. Potency, µM, actives largely listed as inhibitors. 310,000 tested, 3.5% active. AID 1490;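 further: the enzyme is Sfp with the accession as filed and its product quenches rhodamine fluorescence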
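Fluorescence-quenching assay: 15 nM Sfp-PPTase preincubated 15 min at room temperature with compound, then 5 uM rhodamine-CoA and 12.5 uM BHQ-2-labelled YbbR peptide added. Fluorescence (ex 525/em 598 nm) read at start and after 30 min; difference gives rate.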
G9a inh: blocks human histone lysine methyltransferase G9a. G9a H3K9 monomethylation, AlphaScreen, 2 h. 350,000 tested, 8.8% active. AID 504332. Potency, µM (series often up to 102 µM), actives largely listed as inhibitors; further: nearly all actives have a fitted effect of over 75% in size
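Using a bead-based AlphaScreen, monomethylated H3K9 product from 2 h room-temperature reactions (G9a 20 nM, peptide 500 nM, SAM 20 uM) was detected with 0.5 ug/mL rabbit anti-H3K9me1 antibody.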
BAZ2B block: blocks human BAZ2B. Q9UIF8. AlphaScreen BAZ2B-H3K14Ac peptide displacement. Potency, µM (top dose mostly 114 µM), usual class: inhibitors. 360,000 tested, 4.4% active. AID 504333; further: nearly all actives have a fitted effect of over 60% in size
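AlphaScreen displacement of biotin-H3(5-23)K14Ac peptide (50 nM final) from BAZ2B (50 nM final) in PBS pH 7.4, 0.01% Tween-20; complex preformed 30 min RT, then compounds (top 110 uM) 30 min RT, beads 20 min dark.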
L3MBTL1 inh: blocks human L3MBTL1; Q9Y468; AlphaScreen L3MBTL1–H3K9me1 peptide binding; Potency, µM (top dose mostly 57.1 µM), most hits filed as inhibitors; 230,000 tested, 0.66% active; further: nearly all actives have a fitted effect of over 60% in size
Target sequence (Q9Y468 whole entry, looked up): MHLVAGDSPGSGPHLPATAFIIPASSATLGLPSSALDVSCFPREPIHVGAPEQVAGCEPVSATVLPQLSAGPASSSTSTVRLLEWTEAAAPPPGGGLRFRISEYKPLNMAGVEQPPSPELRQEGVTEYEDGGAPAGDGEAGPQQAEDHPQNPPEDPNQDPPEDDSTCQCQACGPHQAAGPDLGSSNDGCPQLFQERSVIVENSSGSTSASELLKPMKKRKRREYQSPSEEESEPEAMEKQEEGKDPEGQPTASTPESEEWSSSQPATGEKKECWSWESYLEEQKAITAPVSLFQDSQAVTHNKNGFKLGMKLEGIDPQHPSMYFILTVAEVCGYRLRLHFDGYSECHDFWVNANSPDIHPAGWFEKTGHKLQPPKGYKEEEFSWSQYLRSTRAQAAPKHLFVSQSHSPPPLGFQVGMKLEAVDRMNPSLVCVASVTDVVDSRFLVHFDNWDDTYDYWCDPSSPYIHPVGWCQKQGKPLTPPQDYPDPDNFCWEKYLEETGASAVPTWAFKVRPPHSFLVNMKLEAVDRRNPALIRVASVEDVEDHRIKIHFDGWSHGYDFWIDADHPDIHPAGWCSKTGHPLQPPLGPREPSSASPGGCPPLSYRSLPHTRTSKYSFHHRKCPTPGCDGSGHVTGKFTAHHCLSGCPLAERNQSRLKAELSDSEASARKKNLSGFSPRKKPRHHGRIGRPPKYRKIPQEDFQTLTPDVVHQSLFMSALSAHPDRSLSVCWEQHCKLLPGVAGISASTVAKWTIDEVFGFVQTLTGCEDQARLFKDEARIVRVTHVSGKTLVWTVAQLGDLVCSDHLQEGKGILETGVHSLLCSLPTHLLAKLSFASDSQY
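Read-out is AlphaScreen signal from streptavidin donor and nickel chelate acceptor beads (10 ug/mL final each) bridging L3MBTL1 (50 nM) and biotinylated K9-monomethylated H3(1-15) peptide (75 nM), after 30 min compound exposure at room temperature.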
JMJD2A Tudor inh: inhibitors of human JMJD2A Tudor domain; O75164; AlphaScreen JMJD2A-Tudor / H3K4me3 peptide binding; Potency, µM (highest dose often 114 µM), actives largely listed as inhibitors; 390,000 tested, 4.4% active; further: nearly all actives have a fitted effect of over 50% in size
HP1b binding inh: inhibitors of HP1-beta chromodomain binding to methylated histone tails; Potency, µM (titrated, usually from 114 µM), usual class: inhibitors; P83916; AlphaScreen HP1-beta / biotin-H3K9me3 peptide binding; AID 540317; 390,000 tested, 0.56% active; further: nearly all actives have a fitted effect of over 70% in size
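AlphaScreen: HP1-beta (50 nM) preformed 30 min with biotin-H3(1-18)K9me3 peptide (50 nM) in PBS pH 7.4, 0.01% Tween-20. Compound added for 30 min at RT, then streptavidin donor/nickel chelate acceptor beads (10 ug/mL) for 30 min.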
Each line names hits and unclear results; the compound was inactive in the other large screens. The call rests on the fitted dose curve; in most records, active means well fitted curve in the direction sought with a large enough effect; inconclusive means small, poorly fitted or top-dose-only effect, or another doubt; inactive means no such curve, though single readings can be large; an effect the other way counts as inactive or inconclusive.

CCCCn1c(N)c(N(CCOC)C(=O)CSCc2ccc(C)cc2)c(=O)[nH]c1=O	G9a inh 45µM (no result: Sfp inh)
Cc1cc(C(F)(F)F)nn1Cc1n[nH]c(=S)n1Cc1ccccc1	G9a inh 1.78µM, JMJD2A Tudor inh inconclusive
C#CCOCCOCCOCCNc1nc(N2CCN(C(=O)[C@H](CCCCN)n3cc([C@@H](N)CO)nn3)CC2)nc(N2CCN(C(=O)[C@H](Cc3cc4ccccc4[nH]3)n3cc([C@@H](N)Cc4ccc(O)cc4)nn3)CC2)n1	BAZ2B block 32µM, L3MBTL1 inh inconclusive (no result: JMJD2A Tudor inh, HP1b binding inh)
COc1cccc(CNC(=O)C23CN(Cc4ccccc4)CC2C(c2ccc([N+](=O)[O-])cc2)=NO3)c1 (stereo not given)	G9a inh 71µM, JMJD2A Tudor inh inconclusive
CCOC(=O)c1ccc(N/C(=N\S(=O)(=O)c2ccccc2C)c2ccccc2)cc1	none
COc1ccc(CCCc2n[nH]c(=S)o2)cc1C	G9a inh 8.9µM (no result: L3MBTL1 inh)
O=C(CSc1nc(-c2ccccc2)ns1)NCC1CCCO1 (stereo not given)	Sfp inh 35µM, G9a inh 22µM (no result: L3MBTL1 inh)
COc1ccc(OC)c(C2Nc3c(C)cc(C)cc3-c3cc(C)nn32)c1 (stereo not given)	BAZ2B block inconclusive, JMJD2A Tudor inh inconclusive (no result: Sfp inh, L3MBTL1 inh)
CCN(c1ccc(Cl)cc1)S(=O)(=O)c1nnc(NC(=O)C2CCCCC2)s1	none (no result: Sfp inh, L3MBTL1 inh)
COC(=O)c1ccc(OC(=O)CCN2c3ccccc3Sc3ccccc32)cc1	none
Cc1cccc(C(=O)NCC(c2ccco2)N2CCc3ccccc32)c1 (stereo not given)	BAZ2B block inconclusive, JMJD2A Tudor inh inconclusive (no result: Sfp inh)
Cc1ccc(C)c(OCCCCCn2ccnc2)c1	G9a inh inconclusive, BAZ2B block inconclusive, JMJD2A Tudor inh inconclusive
COc1ccc(Cl)cc1NC(=O)Cc1ccc(NC(=O)N2CCCCc3ccccc32)cc1	none (no result: Sfp inh, L3MBTL1 inh)
Cc1nnc(N2C(=O)C(=O)/C(=C(\O)c3ccc4c(c3)CC(C)O4)C2c2ccccc2)s1 (stereo not given)	none (no result: L3MBTL1 inh)
Cc1cc(C)c2c(=O)cc(CSCC(=O)Nc3ccccc3Cl)[nH]c2c1	none (no result: Sfp inh, L3MBTL1 inh)
CCCCNC(=O)c1nn(-c2ccc(C)cc2)c(=O)c2c1c1ccccc1n2C	none (no result: Sfp inh, BAZ2B block, L3MBTL1 inh)
CCOc1ccc(S(=O)(=O)NC(Cc2cnc[nH]2)C(=O)O)cc1 (stereo not given)	G9a inh 50.1µM, JMJD2A Tudor inh 15.8µM
Clc1ccccc1CN1CCN(/N=C/C=C\c2ccco2)CC1	G9a inh 35.5µM, BAZ2B block 39.8µM, JMJD2A Tudor inh inconclusive, HP1b binding inh 44.7µM
C/C(CC1CC(COCC(C)C)OC1=O)=N\Nc1nc(-c2ccccc2)cs1 (stereo not given)	Sfp inh inconclusive, G9a inh 25µM, BAZ2B block inconclusive, JMJD2A Tudor inh inconclusive
CCOC(=O)C1=C(C)N=c2s/c(=C\c3ccc(OC(C)=O)c(OCC)c3)c(=O)n2C1/C=C/c1ccccc1 (stereo not given)	Sfp inh 45µM, JMJD2A Tudor inh 45µM
CCOc1ccc(N=Nc2c(N)[nH][nH]c2=O)cc1	G9a inh 3.5µM, BAZ2B block inconclusive, JMJD2A Tudor inh 79µM
Cc1ccc2occ(-c3nn[nH]n3)c(=O)c2c1	G9a inh inconclusive, BAZ2B block 50µM, JMJD2A Tudor inh 28µM
COc1ccccc1CNC(=O)CSC1=NCCS1	G9a inh inconclusive
CCOC(=O)c1ccccc1NS(=O)(=O)c1ccc(N2CCCCS2(=O)=O)cc1	none (no result: Sfp inh, L3MBTL1 inh)
Oc1[nH]c2ccccc2c1N=Nc1nc(Nc2ccccc2)nc(N2CCOCC2)n1	Sfp inh 16µM, BAZ2B block inconclusive (no result: L3MBTL1 inh)
Cc1ccc(C2C(C(=O)c3sc(C)nc3C)=C(O)C(=O)N2CCN2CCOCC2)o1 (stereo not given)	G9a inh 35µM, JMJD2A Tudor inh inconclusive
CCOc1ccc(-c2c(=O)n(OCc3ccccn3)c3ccccc3[n+]2[O-])cc1	Sfp inh inconclusive
Nc1ccc(C(=O)O)cc1[N+](=O)[O-]	none
Cc1ccc(/C=C/C(=O)OCC(=O)NC(=O)NCc2ccccc2)cc1	none (no result: Sfp inh)
O=C(Nc1cc(S(=O)(=O)Nc2ccc(Cl)cc2)ccc1N1CCCCC1)c1ccc(F)cc1	Sfp inh 14µM, G9a inh 10µM, JMJD2A Tudor inh inconclusive, HP1b binding inh inconclusive
